# According to PubChem BioAssay (NCATS):
# Values without a mark were called inactive. Records with an inconclusive call do not appear. A call without a number means that no potency is given here. The source made the active and inactive calls. Unless noted, the call rests on the fitted dose curve; in most records, active means well fitted inhibition curve with a large enough effect; inconclusive means small, poorly fitted or top-dose-only effect; inactive means no such curve, though single readings can be large or run the other way.
# How the values were obtained:
# [1] = target: Cytochrome P450 1A2 (Homo sapiens) (UniProt P05177); assay: p450-cyp1a2 (AID 410; calls by dose curve; further: potency means the concentration at half of the fitted maximal effect)
# Cytochrome P450 1A2 (Homo sapiens), sequence (P05177 whole entry, looked up): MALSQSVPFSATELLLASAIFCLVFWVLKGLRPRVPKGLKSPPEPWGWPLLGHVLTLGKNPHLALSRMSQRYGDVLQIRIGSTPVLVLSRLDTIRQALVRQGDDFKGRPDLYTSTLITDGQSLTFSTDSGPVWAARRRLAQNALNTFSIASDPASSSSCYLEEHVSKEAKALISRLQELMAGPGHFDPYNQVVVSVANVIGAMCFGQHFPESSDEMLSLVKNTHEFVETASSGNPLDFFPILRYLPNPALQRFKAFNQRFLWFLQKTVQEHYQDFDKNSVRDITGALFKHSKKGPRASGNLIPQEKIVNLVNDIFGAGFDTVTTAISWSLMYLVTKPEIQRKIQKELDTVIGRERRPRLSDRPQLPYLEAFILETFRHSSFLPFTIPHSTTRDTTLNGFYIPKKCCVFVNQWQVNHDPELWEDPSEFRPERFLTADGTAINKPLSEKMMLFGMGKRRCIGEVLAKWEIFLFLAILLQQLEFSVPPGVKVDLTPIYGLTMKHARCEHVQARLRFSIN
# How it was run: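 Luminescent readout of luciferin formed from Luciferin-ME by human CYP1A2; data normalized against complete inhibition by 57 uM furafylline. Enzyme 20nM, substrate 100uM at Km, 100mM KPO4 buffer, 60 min reaction at room temperature.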
# [2] = target: Glucocorticoid receptor (Homo sapiens) (UniProt P04150); assay: GR-EFC Redistribution (AID 451; calls by dose curve; further: potency means the concentration at half of the fitted maximal effect); settings: CHO-K1 GR-EFC translocation, beta-gal luminescence, 2 h
# Glucocorticoid receptor (Homo sapiens), sequence (P04150 whole entry, looked up, the tested form may be a part): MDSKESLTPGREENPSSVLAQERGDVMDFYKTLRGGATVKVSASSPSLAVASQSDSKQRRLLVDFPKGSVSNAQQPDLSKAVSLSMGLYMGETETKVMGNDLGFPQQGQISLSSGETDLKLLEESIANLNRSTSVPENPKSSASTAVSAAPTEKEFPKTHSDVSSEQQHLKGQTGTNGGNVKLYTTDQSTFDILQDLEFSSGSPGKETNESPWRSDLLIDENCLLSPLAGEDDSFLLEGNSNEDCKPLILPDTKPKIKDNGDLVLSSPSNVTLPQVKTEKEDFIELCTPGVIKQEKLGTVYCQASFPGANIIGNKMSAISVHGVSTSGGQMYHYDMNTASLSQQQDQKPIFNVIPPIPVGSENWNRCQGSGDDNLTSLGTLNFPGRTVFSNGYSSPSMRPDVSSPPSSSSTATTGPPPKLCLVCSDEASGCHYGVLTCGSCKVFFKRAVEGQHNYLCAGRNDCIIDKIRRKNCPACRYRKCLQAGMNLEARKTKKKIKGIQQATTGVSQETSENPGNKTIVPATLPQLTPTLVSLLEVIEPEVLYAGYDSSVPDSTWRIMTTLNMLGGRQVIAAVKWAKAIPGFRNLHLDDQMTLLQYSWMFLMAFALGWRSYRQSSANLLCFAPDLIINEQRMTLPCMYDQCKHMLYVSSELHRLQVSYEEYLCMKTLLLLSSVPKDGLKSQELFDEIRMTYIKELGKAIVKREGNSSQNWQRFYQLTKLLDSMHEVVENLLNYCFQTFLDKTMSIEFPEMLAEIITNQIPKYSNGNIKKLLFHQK
# How it was run: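 CHO-K1 cells stably expressing nuclear-localized β-gal enzyme acceptor and GR fused C-terminally to the enzyme donor fragment; ligand-driven nuclear translocation restores β-gal by complementation. Compounds titrated up to 46 uM final, 2 h at 37 °C; luminescence read.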
# [3] = target: Mitogen-activated protein kinase 10 (Mus musculus) (UniProt Q61831); assay: JNK3 AlphaScreen Assay (AID 530; active means well fitted curve in either direction with a large enough effect, not every such curve was filed as active;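 further: kinase came from lysate of stimulated human HepG2 cells; signal reports phosphorylation of biotinylated GST-cJun 1-79 at Ser73 with 10 µM ATP; series mostly up to about 57 µM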)
# How it was run: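 Inhibitors reduce antibody binding to phosphorylated biotin-cJun, lowering AlphaScreen luminescence. Lysates from HepG2 cells pre-activated by IL-1beta plus TNF-alpha supplied JNK3; compounds were titrated.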
# [4] = target: 3',5'-cyclic-AMP phosphodiesterase 4B (Homo sapiens) (UniProt Q07343); assay: qHTS Assay for Inhibitors of PDE-IV (AID 607; active means well fitted activation curve with a large enough effect in the main read-out, with a control signal flat, not every such curve was filed as active)
# 3',5'-cyclic-AMP phosphodiesterase 4B (Homo sapiens), sequence (Q07343 whole entry, looked up): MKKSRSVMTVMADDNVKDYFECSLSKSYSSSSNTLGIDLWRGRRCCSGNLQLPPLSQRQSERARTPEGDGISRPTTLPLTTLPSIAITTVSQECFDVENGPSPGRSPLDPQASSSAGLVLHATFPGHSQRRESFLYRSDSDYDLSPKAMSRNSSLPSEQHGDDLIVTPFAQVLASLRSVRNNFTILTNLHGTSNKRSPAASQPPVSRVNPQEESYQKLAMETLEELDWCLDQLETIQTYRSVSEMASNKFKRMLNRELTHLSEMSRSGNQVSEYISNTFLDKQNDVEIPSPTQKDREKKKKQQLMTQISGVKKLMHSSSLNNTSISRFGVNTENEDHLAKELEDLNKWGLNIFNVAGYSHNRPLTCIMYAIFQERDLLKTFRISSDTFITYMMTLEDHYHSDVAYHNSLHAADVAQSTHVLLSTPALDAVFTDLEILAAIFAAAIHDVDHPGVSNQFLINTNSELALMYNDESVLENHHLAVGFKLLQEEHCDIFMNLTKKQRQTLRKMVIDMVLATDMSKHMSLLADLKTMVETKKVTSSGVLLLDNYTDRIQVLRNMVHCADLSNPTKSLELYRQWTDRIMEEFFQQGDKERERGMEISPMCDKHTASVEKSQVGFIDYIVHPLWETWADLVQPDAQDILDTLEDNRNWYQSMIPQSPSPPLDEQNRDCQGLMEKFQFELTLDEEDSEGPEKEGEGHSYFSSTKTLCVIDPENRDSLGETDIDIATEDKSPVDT
# How it was run: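 ACTOne HEK293 cells carry a modified cAMP-gated CNG channel and express endogenous PDE4; plated 1000 cells/well, compounds up to 22.9 uM final. Membrane-potential dye fluorescence (ex 535/em 590) was read; parental cells received 10 uM forskolin + 100 uM RO 20-1724.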
# [5] = target: Cytochrome P450 2C9 (Homo sapiens) (UniProt P11712); assay: qHTS Assay for Inhibitors and Substrates of Cytochrome P450 2C9 (AID 883); further: nearly all actives have a fitted effect of over 60% in size; further: potency means the concentration at half of the fitted maximal effect
# Cytochrome P450 2C9 (Homo sapiens), sequence (P11712 whole entry, looked up): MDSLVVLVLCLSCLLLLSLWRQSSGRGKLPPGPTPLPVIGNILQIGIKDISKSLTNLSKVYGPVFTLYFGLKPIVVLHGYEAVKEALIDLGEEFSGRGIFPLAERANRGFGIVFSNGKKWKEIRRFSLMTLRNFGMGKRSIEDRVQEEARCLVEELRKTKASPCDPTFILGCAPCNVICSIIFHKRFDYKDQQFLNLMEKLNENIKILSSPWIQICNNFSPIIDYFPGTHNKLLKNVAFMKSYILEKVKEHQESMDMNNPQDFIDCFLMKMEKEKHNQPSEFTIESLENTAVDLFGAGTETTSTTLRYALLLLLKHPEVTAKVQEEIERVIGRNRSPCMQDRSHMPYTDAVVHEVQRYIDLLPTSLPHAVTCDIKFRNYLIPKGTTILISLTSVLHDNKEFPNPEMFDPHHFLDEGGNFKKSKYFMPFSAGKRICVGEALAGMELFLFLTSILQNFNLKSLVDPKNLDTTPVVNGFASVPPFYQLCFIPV
# How it was run: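 Human CYP2C9 (10nM) hydroxylated Luciferin-H (100uM, at its KM) to luciferin in 25mM KPO4. Compound was preincubated 10 min at 37C, then NADPH regeneration started a 60 min reaction at 37C. Luminescence was read after detection reagent, normalized to 57uM sulphaphenazole.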
# [6] = target: Cytochrome P450 2D6 (Homo sapiens) (UniProt P10635); assay: qHTS Assay for Inhibitors and Substrates of Cytochrome P450 2D6 (AID 891);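 further: luciferin methyl ether substrate demethylated by CYP2D6 with NADPH regeneration; nearly all actives have a fitted effect of over 60% in size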
# Cytochrome P450 2D6 (Homo sapiens), sequence (P10635 whole entry, looked up): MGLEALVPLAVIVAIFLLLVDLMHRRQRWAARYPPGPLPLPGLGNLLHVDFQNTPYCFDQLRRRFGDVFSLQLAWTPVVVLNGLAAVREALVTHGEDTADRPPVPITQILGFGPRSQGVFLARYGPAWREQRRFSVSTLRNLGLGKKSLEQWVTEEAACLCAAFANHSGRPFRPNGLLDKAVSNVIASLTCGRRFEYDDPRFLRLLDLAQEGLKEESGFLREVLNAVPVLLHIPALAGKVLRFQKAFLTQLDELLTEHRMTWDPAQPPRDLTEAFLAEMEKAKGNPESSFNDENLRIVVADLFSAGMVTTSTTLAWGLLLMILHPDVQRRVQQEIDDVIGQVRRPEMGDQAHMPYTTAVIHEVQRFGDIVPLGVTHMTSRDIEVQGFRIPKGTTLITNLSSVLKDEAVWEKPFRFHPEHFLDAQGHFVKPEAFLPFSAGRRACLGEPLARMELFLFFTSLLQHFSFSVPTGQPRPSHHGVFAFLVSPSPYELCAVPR
# How it was run: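 Human CYP2D6 (5 nM) with 30 uM Luciferin-ME EGE (at Km) in 100 mM KPO4, compound preincubated 10 min, then NADPH regeneration system for 60 min at room temperature. Luciferin read by luminescence; normalized to 1.43 uM quinidine.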
# [7] = target: Cytochrome P450 2C19 (Homo sapiens) (UniProt P33261); assay: qHTS Assay for Inhibitors and Substrates of Cytochrome P450 2C19 (AID 899); further: nearly all actives have a fitted effect of over 60% in size; further: potency means the concentration at half of the fitted maximal effect
# Cytochrome P450 2C19 (Homo sapiens), sequence (P33261 whole entry, looked up): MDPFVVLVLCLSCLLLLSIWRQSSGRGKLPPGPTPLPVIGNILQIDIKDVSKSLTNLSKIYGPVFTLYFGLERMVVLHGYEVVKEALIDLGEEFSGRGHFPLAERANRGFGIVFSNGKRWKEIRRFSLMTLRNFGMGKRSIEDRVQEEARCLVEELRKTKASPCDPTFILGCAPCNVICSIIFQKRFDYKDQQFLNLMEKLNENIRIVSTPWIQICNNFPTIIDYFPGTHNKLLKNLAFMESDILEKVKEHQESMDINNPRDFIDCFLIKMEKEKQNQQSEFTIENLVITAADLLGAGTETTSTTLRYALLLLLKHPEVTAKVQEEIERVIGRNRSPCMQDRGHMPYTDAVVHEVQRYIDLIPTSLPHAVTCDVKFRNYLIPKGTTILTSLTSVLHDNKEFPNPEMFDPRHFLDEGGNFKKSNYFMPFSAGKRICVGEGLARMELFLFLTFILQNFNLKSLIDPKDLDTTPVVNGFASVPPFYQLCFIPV
# How it was run: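 Human CYP2C19 (5nM) with Luciferin-H EGE at 10uM (its KM) in 50mM KPO4 was preincubated with compound for 10 min at 37C. NADPH regeneration started a 60 min 37C reaction. Luciferin was read by luminescence, normalized to 57uM ketoconazole.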
# [8] = target: Glucocorticoid receptor (Homo sapiens) (UniProt P04150); assay: GR-GFP Redistribution (AID 450;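 active means compounds whose dose series gives a full or clear partial fitted curve of increased nuclear translocation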; further: potency means the concentration at half of the fitted maximal effect)
SMILES,Potency [1],Potency [2] [µM],Potency [3],Potency [4],Potency [5],Potency [6],Potency [7],Potency [8] [µM]
CC(C)[C@@H](CC(=O)N[C@@H]1CCNC[C@H]1C(=O)N[C@H](CC(=O)N[C@@H](CCC(=O)O)CC(=O)O)Cc1ccccc1)NC(=O)C[C@H](Cc1ccccc1)NC(=O)[C@@H]1CNCC[C@H]1N,15.8 µM (active),> 46,inactive,inactive,inactive,inactive,inactive,
CC(C)[C@@H](CC(=O)N[C@@H]1CCCC[C@H]1C(=O)N[C@H](CC(=O)N[C@@H](CCC(=O)O)CC(=O)O)Cc1c[nH]c2ccccc12)NC(=O)C[C@H](CO)NC(=O)[C@@H]1CCCC[C@H]1N,inactive,> 46,inactive,inactive,inactive,inactive,inactive,
CC(C)C[C@@H](CC(=O)N[C@@H](CCC(=O)O)CC(=O)O)NC(=O)[C@@H]1CCCC[C@H]1NC(=O)C[C@@H](NC(=O)C[C@H](Cc1c[nH]c2ccccc12)NC(=O)[C@@H]1CNCC[C@H]1N)C(C)C,inactive,> 46,inactive,inactive,inactive,inactive,inactive,
CC(C)C[C@@H](CC(=O)N[C@@H](CCC(=O)O)CC(=O)O)NC(=O)[C@@H]1CCCC[C@H]1NC(=O)C[C@@H](NC(=O)C[C@H](Cc1ccccc1)NC(=O)[C@@H]1CCCC[C@H]1N)C(C)C,inactive,> 46,inactive,inactive,inactive,inactive,inactive,
NCCC[C@@H](CC(=O)N[C@@H]1CCNC[C@H]1C(=O)N[C@H](CC(=O)N[C@@H](CCC(=O)O)CC(=O)O)Cc1c[nH]c2ccccc12)NC(=O)C[C@H](CO)NC(=O)[C@@H]1CCCC[C@H]1N,inactive,> 46,inactive,inactive,inactive,inactive,,
CC(C)[C@@H](CC(=O)N[C@@H]1CCNC[C@H]1C(=O)N[C@H](CC(=O)N[C@@H](CCC(=O)O)CC(=O)O)Cc1ccccc1)NC(=O)C[C@H](Cc1c[nH]c2ccccc12)NC(=O)[C@@H]1CNCC[C@H]1N,inactive,> 46,inactive,inactive,inactive,inactive,inactive,
CC(C)C[C@@H](CC(=O)N[C@H](CC(=O)N[C@@H]1CCNC[C@H]1C(=O)N[C@H](CC(=O)N[C@@H](CCC(=O)O)CC(=O)O)CC(C)C)C(C)C)NC(=O)[C@@H]1CCCC[C@H]1N,inactive,> 46,inactive,inactive,,,,
CC(C)C[C@@H](CC(=O)N[C@H](CC(=O)N[C@@H]1CCCC[C@H]1C(=O)N[C@H](CC(=O)N[C@@H](CCC(=O)O)CC(=O)O)Cc1c[nH]c2ccccc12)C(C)C)NC(=O)[C@@H]1CCCC[C@H]1N,inactive,> 46,inactive,inactive,inactive,inactive,inactive,
NCCC[C@@H](CC(=O)N[C@@H]1CCCC[C@H]1C(=O)N[C@H](CC(=O)N[C@@H](CCC(=O)O)CC(=O)O)Cc1c[nH]c2ccccc12)NC(=O)C[C@H](Cc1ccccc1)NC(=O)[C@@H]1CNCC[C@H]1N,15.8 µM (active),> 46,inactive,inactive,inactive,,,
C[C@@H]1C[C@@]2(C)Oc3ccccc3[C@H]3OC[C@]1(COC(=O)Nc1ccccc1)[C@@H](C)[C@@H]32,15.8 µM (active),> 46,,,20 µM (active),,10 µM (active),> 46
O=c1cc(-c2ccccc2)oc2cc(O[C@H]3O[C@H](CO)[C@@H](O)[C@H](O)[C@@H]3O)c(O)c(O)c12,inactive,> 46,,,inactive,inactive,inactive,> 46
CC(C)C[C@@H](CC(=O)N[C@@H](CCC(=O)O)CC(=O)O)NC(=O)[C@@H]1CNCC[C@H]1NC(=O)C[C@H](CCCN)NC(=O)C[C@H](Cc1ccccc1)NC(=O)[C@@H]1CNCC[C@H]1N,31.6 µM (active),> 46,inactive,inactive,inactive,inactive,inactive,
CC(C)C[C@@H](CC(=O)N[C@@H](CCC(=O)O)CC(=O)O)NC(=O)[C@@H]1CNCC[C@H]1NC(=O)C[C@H](CCCN)NC(=O)C[C@H](Cc1c[nH]c2ccccc12)NC(=O)[C@@H]1CNCC[C@H]1N,inactive,> 46,inactive,inactive,inactive,inactive,inactive,
C=C(CO)[C@H]1Cc2c(ccc3c(=O)c4c(oc23)COc2cc(OC)c(OC)cc2-4)O1,inactive,> 46,,inactive,inactive,,inactive,> 46
